Results on 10 compounds are retold here after PubChem BioAssay (NCI).

Experiment [1] in a line: NCI Yeast Anticancer Drug Screen. Data for the rad50 strain (AID 155).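 Also: 0% = growth of vehicle-only cultures of the same strain.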 The following applies: S. cerevisiae rad50 strain growth inhibition, active compounds read high. In a few lines:
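Relative growth inhibition (compound vs vehicle) was measured in yeast with a defined repair-gene alteration.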

Experiment [2] can be described thus: NCI Yeast Anticancer Drug Screen. Data for the mec2-1 strain (AID 157). The following applies: S. cerevisiae mec2-1 strain, active compounds read high. In short, it runs like this:
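Yeast mec2-1 mutant treated with compound. Readout: growth inhibition vs vehicle controls.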

Experiment [3] is described as follows: NCI Yeast Anticancer Drug Screen. Data for the sgs1 mgt1 strain (AID 161).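 Also: 0% = growth of cultures given vehicle only.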 The following applies: S. cerevisiae sgs1 mgt1 strain, active compounds read high. In a few lines:
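Test agents were incubated with a DNA-repair-mutant yeast strain. Growth was then read and compared against vehicle-treated controls.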

Experiment [4] can be described thus: NCI Yeast Anticancer Drug Screen. Data for the cln2 rad14 strain (AID 165).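 Also: 0% = growth equal to vehicle treated cultures.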 The following applies: S. cerevisiae cln2 rad14 strain, active compounds read high. In short, it runs like this: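 cln2 rad14 yeast strain; compound exposure; growth inhibition read vs vehicle controls.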
Experiment [5] can be described thus: NCI Yeast Anticancer Drug Screen. Data for the bub3 strain (AID 167). As to conditions: S. cerevisiae bub3 mutant strain, active compounds read high. In short, it runs like this:
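Screening used yeast with an engineered genetic alteration affecting cell cycle control. Compound-exposed cultures were compared with vehicle cultures, and reduced growth was taken as inhibition.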

Experiment [6] is described as follows: NCI Yeast Anticancer Drug Screen. Data for the mlh1 rad18 strain (AID 175). The following applies: S. cerevisiae mlh1 rad18 strain growth inhibition, active compounds read high. In short, it runs like this: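 Yeast w/ defined DNA-repair lesions; compound exposure; growth vs vehicle controls → % inhibition.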
[7] abbreviates: at 5.0 µM (retest, dose inferred, filed as 0.5).
The mark [8] stands for this setting: at 50.0 µM (retest, dose inferred, filed as 5.0).

The panel holds about 79,000 compounds, 15% with a hit somewhere; the sample as a whole holds those more often. Unmarked numbers belong to inactive results. The source made the active and inactive calls. Rule as the data show it: active = growth inhibition above about 70%; inactive = the rest.

As to `CC(C)(Cl)C(Cl)CC/C(CBr)=C(\Cl)CBr` (stereo not given), the growth inhibition in experiment [1] (setting [7]) was 10%; in experiment [1] (setting [8]), 99% (active); in experiment [1] (at 50.0 µM), 73.5% (active); in experiment [2] (setting [7]), 17%; in experiment [2] (setting [8]), 99% (active); in experiment [2] (at 50.0 µM), 92.3% (active). The growth inhibition in experiment [3] (setting [7]) is -11%; in experiment [3] (setting [8]), 98% (active); in experiment [3] (at 50.0 µM), 92% (active); in experiment [4] (setting [7]) it was 21%; in experiment [4] (setting [8]), 95% (active); in experiment [4] (at 50.0 µM) it was 90.2% (active). The growth inhibition in experiment [5] (setting [7]) is 4%; in experiment [5] (setting [8]), 94% (active); in experiment [5] (at 50.0 µM), 92% (active); in experiment [6] (setting [7]), 11%; in experiment [6] (setting [8]) it was 99% (active); in experiment [6] (at 50.0 µM), 4.4%.

For the compound `Cc1ccc(C(=O)C(CN(C)C)CN(C)C)cc1`, the growth inhibition was 16% in experiment [1] (setting [7]); 41% in experiment [1] (setting [8]); 83.7% (active) in experiment [1] (at 50.0 µM); 12% in experiment [2] (setting [7]); 63% in experiment [2] (setting [8]); 92.3% (active) in experiment [2] (at 50.0 µM). The growth inhibition was 20% in experiment [3] (setting [7]); 76% (active) in experiment [3] (setting [8]); 88.5% (active) in experiment [3] (at 50.0 µM); 17% in experiment [4] (setting [7]); 39% in experiment [4] (setting [8]); 73.2% (active) in experiment [4] (at 50.0 µM). Further, the growth inhibition in experiment [5] (setting [7]) is 16%; in experiment [5] (setting [8]), 65%; in experiment [5] (at 50.0 µM) it was 88.7% (active); in experiment [6] (setting [7]) it was 14%; in experiment [6] (setting [8]) it was 72% (active); in experiment [6] (at 50.0 µM), 88% (active).

Take `CC(=O)OCC1OC(n2c(O)c(N=NC(N)=S)c3ccc([N+](=O)[O-])cc32)C(OC(C)=O)C1OC(C)=O` (stereo not given): the growth inhibition in experiment [1] (setting [7]) was 12%; in experiment [1] (setting [8]), 95% (active); in experiment [1] (at 50.0 µM), 96.5% (active); in experiment [2] (setting [7]), 5%; in experiment [2] (setting [8]), 47%; in experiment [2] (at 50.0 µM) it was 34.6%. In addition, the growth inhibition in experiment [3] (setting [7]) is -9%; in experiment [3] (setting [8]) it was 72% (active); in experiment [3] (at 50.0 µM), 71.5% (active); in experiment [4] (setting [7]) it was -33%; in experiment [4] (setting [8]), 23%; in experiment [4] (at 50.0 µM) it was -1.15%. Moreover, the growth inhibition in experiment [5] (setting [7]) is 6%; in experiment [5] (setting [8]), 34%; in experiment [5] (at 50.0 µM), 53.3%; in experiment [6] (setting [7]), -1%; in experiment [6] (setting [8]), 68%; in experiment [6] (at 50.0 µM), 61.3%.

`O=P1(O)c2ccccc2CS(=O)(=O)Cc2ccccc21`: the growth inhibition in experiment [1] (setting [7]) is 34%; in experiment [1] (setting [8]), 31%; in experiment [1] (at 50.0 µM) it was 21.4%; in experiment [2] (setting [7]) it was 21%; in experiment [2] (setting [8]), 24%; in experiment [2] (at 50.0 µM), -11.1%. In addition, the growth inhibition in experiment [3] (setting [7]) is 26%; in experiment [3] (setting [8]), 53%; in experiment [3] (at 50.0 µM), -24.2%; in experiment [4] (setting [7]), 16%; in experiment [4] (setting [8]), 29%; in experiment [4] (at 50.0 µM) it was -13.2%. For the same compound, the growth inhibition was 16% in experiment [5] (setting [7]); 46% in experiment [5] (setting [8]); -19.8% in experiment [5] (at 50.0 µM); 35% in experiment [6] (setting [7]); 43% in experiment [6] (setting [8]); -42.8% in experiment [6] (at 50.0 µM).

`Cc1cccc(C)c1N=Nc1c(C)nc(N)nc1-c1ccccc1`: the growth inhibition in experiment [1] (setting [7]) was 0%; in experiment [1] (setting [8]), 88% (active); in experiment [1] (at 50.0 µM), 96.8% (active); in experiment [2] (setting [7]), 12%; in experiment [2] (setting [8]), 95% (active); in experiment [2] (at 50.0 µM), 96.4% (active). Besides, the growth inhibition in experiment [3] (setting [7]) was 5%; in experiment [3] (setting [8]), 96% (active); in experiment [3] (at 50.0 µM) it was 95.5% (active); in experiment [4] (setting [7]) it was -4%; in experiment [4] (setting [8]), 90% (active); in experiment [4] (at 50.0 µM), 94.3% (active). Besides, the growth inhibition in experiment [5] (setting [7]) was -7%; in experiment [5] (setting [8]), 93% (active); in experiment [5] (at 50.0 µM), 96.3% (active); in experiment [6] (setting [7]), -4%; in experiment [6] (setting [8]), 91% (active); in experiment [6] (at 50.0 µM) it was 95.3% (active).

For `Clc1ccccc1N1CCN(c2c3c(nc4ccccc24)CCCCC3)CC1`, the growth inhibition was -4% in experiment [1] (setting [7]); 89% (active) in experiment [1] (setting [8]); 93.3% (active) in experiment [1] (at 50.0 µM); 11% in experiment [2] (setting [7]); 96% (active) in experiment [2] (setting [8]); 95.8% (active) in experiment [2] (at 50.0 µM). Moreover, the growth inhibition in experiment [3] (setting [7]) was 38%; in experiment [3] (setting [8]) it was 96% (active); in experiment [3] (at 50.0 µM), 94% (active); in experiment [4] (setting [7]) it was -13%; in experiment [4] (setting [8]), 91% (active); in experiment [4] (at 50.0 µM), 94.2% (active). The growth inhibition in experiment [5] (setting [7]) is -10%; in experiment [5] (setting [8]), 92% (active); in experiment [5] (at 50.0 µM) it was 93.2% (active); in experiment [6] (setting [7]), 42%; in experiment [6] (setting [8]), 94% (active); in experiment [6] (at 50.0 µM) it was 95.6% (active).

As for `CC(C)c1cc(=O)c2cc3[nH]c4ccccc4c3cc2[nH]1`, the growth inhibition was -2% in experiment [1] (setting [7]); 92% (active) in experiment [1] (setting [8]); 49.9% in experiment [1] (at 50.0 µM); -2% in experiment [2] (setting [7]); 87% (active) in experiment [2] (setting [8]); 52.8% in experiment [2] (at 50.0 µM). The growth inhibition in experiment [3] (setting [7]) is -69%; in experiment [3] (setting [8]), 96% (active); in experiment [3] (at 50.0 µM), 50.9%; in experiment [4] (setting [7]), -18%; in experiment [4] (setting [8]), 81% (active); in experiment [4] (at 50.0 µM), 68.5%. The growth inhibition in experiment [5] (setting [7]) is -2%; in experiment [5] (setting [8]), 94% (active); in experiment [5] (at 50.0 µM) it was 10.6%; in experiment [6] (setting [7]) it was -9%; in experiment [6] (setting [8]), 86% (active); in experiment [6] (at 50.0 µM), 54.2%.

Turning to `Clc1ccc2nc(Cl)c(Cl)nc2c1`, the growth inhibition in experiment [1] (setting [7]) was -143%; in experiment [1] (setting [8]), 42%; in experiment [1] (at 50.0 µM), 81.3% (active); in experiment [2] (setting [7]), -43%; in experiment [2] (setting [8]), 27%; in experiment [2] (at 50.0 µM), 45.3%. Also, the growth inhibition in experiment [3] (setting [7]) is -56%; in experiment [3] (setting [8]), 76% (active); in experiment [3] (at 50.0 µM), 88.9% (active); in experiment [4] (setting [7]), -54%; in experiment [4] (setting [8]), 51%; in experiment [4] (at 50.0 µM), 59.5%. For the same compound, the growth inhibition was -71% in experiment [5] (setting [7]); 44% in experiment [5] (setting [8]); 65.2% in experiment [5] (at 50.0 µM); -137% in experiment [6] (setting [7]); 62% in experiment [6] (setting [8]); 69.6% in experiment [6] (at 50.0 µM).

With `CCCCCCc1c(Cl)nc(Cl)nc1Cl`, the growth inhibition in experiment [1] (setting [7]) was -1%; in experiment [1] (setting [8]), 56%; in experiment [1] (at 50.0 µM), 65.8%; in experiment [2] (setting [7]) it was 1%; in experiment [2] (setting [8]), 43%; in experiment [2] (at 50.0 µM), 26.2%. The growth inhibition is -6% in experiment [3] (setting [7]); 41% in experiment [3] (setting [8]); 63.5% in experiment [3] (at 50.0 µM); 0% in experiment [4] (setting [7]); 15% in experiment [4] (setting [8]); -46.6% in experiment [4] (at 50.0 µM). The growth inhibition in experiment [5] (setting [7]) was -1%; in experiment [5] (setting [8]), 33%; in experiment [5] (at 50.0 µM) it was 25.1%; in experiment [6] (setting [7]), -2%; in experiment [6] (setting [8]), 66%; in experiment [6] (at 50.0 µM), 87.2% (active).

Turning to `COc1ccc(-c2nc(C)[nH]c(=O)c2Cc2c(O)ccc3ccccc23)cc1`, the growth inhibition in experiment [1] (setting [7]) was 3%; in experiment [1] (setting [8]), 50%; in experiment [1] (at 50.0 µM), 98.5% (active); in experiment [2] (setting [7]), -4%; in experiment [2] (setting [8]), 4%; in experiment [2] (at 50.0 µM), 10.3%. Also, the growth inhibition was 1% in experiment [3] (setting [7]); 8% in experiment [3] (setting [8]); 97.8% (active) in experiment [3] (at 50.0 µM); 4% in experiment [4] (setting [7]); 7% in experiment [4] (setting [8]); 22% in experiment [4] (at 50.0 µM). In addition, the growth inhibition in experiment [5] (setting [7]) was 0%; in experiment [5] (setting [8]), 1%; in experiment [5] (at 50.0 µM), 4.45%; in experiment [6] (setting [7]) it was 2%; in experiment [6] (setting [8]), 2%; in experiment [6] (at 50.0 µM), 97% (active).
